Results on 40 compounds are retold here after PubChem BioAssay AID488832 (National Center for Advancing Translational Sciences (NCATS), 2010).

SMILES strings stand for the structures. Inconclusive results are not listed. Activity calls are given as the source filed them. The call rests on the fitted dose curve; in most records, active means well fitted activation curve with a large enough effect; inconclusive means small, poorly fitted or top-dose-only effect; inactive means no such curve, though single readings can be large or run the other way.

A short description of this assay: Confirmation Concentration-Response Assay for Enhancers of SMN2 Splice Variant Expression for Further Probe SAR. As to conditions: HEK293 SMN2 exon7-luciferase splicing reporter, luminescence, 30-36 h; series mostly up to 46.1 µM. The source says:
NIH Chemical Genomics Center [NCGC] NIH Molecular Libraries Probe Production centers Network [MLPCN] MLPCN Grant: R03 MH084179-01 Assay Submitter (PI): Elliot Androphy NCGC Assay Overview: Spinal muscular atrophy (SMA) is caused by insufficient levels of the survival motor neuron protein SMN. The SMN locus on chromosome 5q13 contains two inverted copies of SMN called SMN1 and SMN2 which are 99% identical at the amino acid level. SMN1 is a fully functional protein and SMN2 skips exon 7 90% of the time. Skipping of exon 7 produces non-functional protein product. 10% of the SMN2 protein includes exon 7 and is fully functional. In the SMA disease state, mutations in the SMN1 locus are the cause of the disease state. Because only 10% of SMN2 is of the fully functional form, it is not sufficient to overcome the deficiency produced by the loss of the SMN1 product. A therapy that either increase the amount of SMN2 product made or to increase the inclusion of exon 7 has been proposed for the treatment of SMA. We have designed an assay to identify small molecules that can increase the amount of functional SMN2 product by appending a luciferase reporter gene after the native SMN2 gene, such that inclusion of exon 7 in the expressed product places the luciferase sequence in frame, thus generating functional luciferase enzyme.
NCGC Assay Protocol Summary: This screen utilizes a luciferase reporter gene assay, combining the promoter with the major portion of the native SMN2 cDNA (exons 1 -7, intron 8 , exon 8 fused to luciferase) stably expressed in HEK293 cells. Compounds that increase luciferase signal presumably enhance expression of the functional SMN2 splice variant. Passaging media contained DMEM w/ glutamax (+phenol red) 10% FCS, 1x pen/strep, 200 ug/ml hygro, 1x sodium pyruvate. Assay media contained DMEM w/ glutamax (-phenol red) 10% FCS, 1x pen strep, 1x pyruvate Sequence, Parameter, Value, Description (1) Cells, 5 uL, 2000 cells/well, 1536 TC treated White solid bottom plate (2) Time, 10-12 hours, 37C 5% CO2 (3) Compound, 23 nl, MLSMR Library (4) Control Compound, 23 nL, Sodium butyrate st 4.5mM (final) conc (5) Time, 30-36 hours, 37C 5% CO2 (6) Reagent, 3 ul, One Glo (TM) from Promega (7) Time, 5-15 minutes, Room temp (8) Detector, Viewlux: luminescent read, 60 second integration, high speed 2x binning Keywords: Spinal muscular atrophy, SMA, SMN2, high throughput screening, MLSMR, MLPCN, NIH Roadmap, qHTS and NCGC
`CC(=O)C1CCN(c2ncc(-c3cccc(N(C)C)c3)s2)CC1`: the Potency was 2.74 µM (active).
The same measure for `NC(=O)N1CCN(c2nc(-c3ccc(Br)cc3)cs2)CC1`: 13.7 µM (active); for `CN(C)c1cccc(-c2ccnc(N3CCC(C(N)=O)CC3)n2)c1`: 0.688 µM (active); for `CN(C)c1cccc(-c2ncc(F)c(N3CCC(C(N)=O)CC3)n2)c1`: 2.44 µM (active).
For `O=C(O)C1CCN(c2nc(-c3ccc(Br)cc3)cs2)CC1`, the Potency was 2.44 µM (active).
The same measure for `NC(=O)C1CCN(c2nc(-c3cccc4ccccc34)cs2)CC1`: “inactive”.
The figure for `NC(=O)C1CCN(c2ncc(-c3cccc(N4CCCCC4)c3)s2)CC1` is 1.09 µM (active).
The figure for `CN(C)c1cccc(-c2nnc(N3CCC(C(N)=O)CC3)s2)c1` is 0.218 µM (active); for `NC(=O)C1CCN(c2nccc(-c3ccc(Br)cc3)n2)CC1` it is 0.244 µM (active).
Turning to `CCOC(=O)C1CCN(c2ncc(-c3ccc4c(c3)OCCCO4)s2)CC1`, the Potency was 0.0274 µM (active).
The figure for `CC(C)Oc1cccc(-c2csc(N3CCC(C(N)=O)CC3)n2)c1` is 0.688 µM (active); for `CN(C)c1cccc(-c2nccc(N3CCC(C(N)=O)CC3)n2)c1` it is 12.2 µM (active).
The figure for `c1c[nH]c(C2CCN(c3ncc(-c4ccc5c(c4)OCCCO5)s3)CC2)n1` is 2.18 µM (active).
The same measure for `Nc1nc(N)c2c(OCC3CCN(Cc4ccccc4F)CC3)cccc2n1`: “inactive”.
In the case of `NC(=O)C1CCN(c2ncc(-c3cccc(N4CCOCC4)c3)s2)CC1`, the Potency is 1.94 µM (active).
Consider `CN(C)c1cccc(-c2cnc(N3CCC(C(N)=O)CC3)nc2)c1`, for which the Potency was 0.547 µM (active).
For `CN(C)c1cccc(-c2cnc(N3CCC(C(N)=O)CC3)s2)c1`, the Potency is 0.0244 µM (active).
The same measure for `O=C(c1ccco1)N1CCN(c2nc(-c3ccc(Br)cc3)cs2)CC1`: “inactive”; for `NC(=O)C1CCN(c2ncc(-c3ccc(Cl)cc3)s2)CC1`: 0.137 µM (active).
The figure for `O=C(O)C1CCN(c2ncc(-c3ccc4c(c3)OCCCO4)s2)CC1` is 0.0087 µM (active); for `N#Cc1ccccc1-c1csc(N2CCC(C(N)=O)CC2)n1` it is “inactive”.
`NC(=O)C1CCN(c2nc(-c3ccc(OC(F)(F)F)cc3)cs2)CC1`: the Potency is 3.07 µM (active).
The entry for `CC(=O)NC1CCN(c2nc(-c3ccc(Br)cc3)cs2)CC1` is “inactive”; for `NC(=O)C1CCN(c2ncc(-c3ccc4c(c3)OCO4)s2)CC1` it is 0.0487 µM (active).
The figure for `CN(C)c1cccc(-c2nc(N3CCC(C(N)=O)CC3)ncc2F)c1` is 0.345 µM (active).
The same measure for `O=C(NCCCCc1ccccc1)C1CCN(c2nc(-c3ccc(Br)cc3)cs2)CC1`: “inactive”.
For `NC(=O)C1CCN(c2nc(-c3ccc(N4CCCCC4)nc3)cs2)CC1`, the Potency was 3.45 µM (active).
Turning to `NC(=O)C1CCN(c2nccc(-c3ccc4c(c3)OCCCO4)n2)CC1`, the Potency was 1.54 µM (active).
Take `NC(=O)C1CCN(c2ncc(Br)cn2)CC1`: the Potency entry was “inactive”.
The figure for `NC(=O)C1CCN(c2ncc(-c3ccc4c(c3)OCCCO4)s2)CC1` is 0.0307 µM (active).
The same measure for `NC(=O)C1CCN(c2ncc(Br)s2)CC1`: “inactive”.
The figure for `COc1ccc(-c2cnc(N3CCC(C(N)=O)CC3)s2)cc1OC` is 7.72 µM (active).
As to `Brc1ccc(-c2csc(N3CCC(c4nn[nH]n4)CC3)n2)cc1`, the Potency is 17.3 µM (active).
The same measure for `CC(C)Oc1ccc(-c2csc(N3CCC(C(N)=O)CC3)n2)cc1`: 3.87 µM (active); for `NC1CCN(c2nc(-c3ccc(Br)cc3)cs2)CC1`: 1.94 µM (active); for `COc1cccc(-c2csc(N3CCC(C(N)=O)CC3)n2)c1`: 1.09 µM (active).
For `NC(=O)C1CCN(c2nc(-c3ccc4c(c3)CCO4)cs2)CC1`, the Potency was 12.2 µM (active).
The entry for `O=C(c1ccccc1)N1CCN(c2nc(-c3ccc(Br)cc3)cs2)CC1` is “inactive”; for `NC(=O)C1CCN(c2nc(-c3ccc(Oc4ccccc4)cc3)cs2)CC1` it is 4.34 µM (active); for `Cc1ccc(-c2cnc(N3CCC(C(N)=O)CC3)s2)cc1` it is 0.0688 µM (active).
